# Peg3 promoter: reduces Peg3 promoter-driven luciferase expression in HeLa | AID 588405 | actives 1.7% (n = 360,000) | inhibition, % at 20 µM | HeLa PEG-Prom luciferase reporter, luminescence, overnight;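 active = inhibition of at least 50% at 20 µM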
# KKLEB tox: CF airway cell cytotoxicity counter-screen | activity change (cytotoxicity), % at 5 µM | KKLEB CF airway cells viability, ATPlite luminescence, overnight; hits give low values; cells stimulated with P. aeruginosa culture filtrate | AID 602141 | actives 0.36% (n = 360,000);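 active = corrected activity change at or below -50% at 5 µM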
# CHOP inh: inhibitors of CHOP induction in ER stress response; AID 2732; actives 3.8% (n = 220,000); CHO-K1 CHOP-promoter luciferase, tunicamycin-induced, 15-18 h; inhibition, % at 10 µM;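 active = compounds that reduced the stress-induced luciferase reporter signal by more than about 70% of percent inhibition, limit read from the data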;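 also: 0% = tunicamycin plus vehicle and 100% = wells without tunicamycin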
# CF NFkB inh: blocks PAF-induced NF-kB reporter in cystic fibrosis cells | KKLEB NF-kB-GFP reporter, GFP fluorescence overnight | inhibition, % at 5 µM | actives 0.86% (n = 360,000) | AID 588850;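 active = at least 50% inhibition at 5 µM, scaled per plate between neutral and stimulator controls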;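 also: PAF is a Pseudomonas aeruginosa culture filtrate used as stimulus; plate controls were PAF-stimulated DMSO wells for no effect and unstimulated DMSO wells for full effect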
# TRPM1 prom inh: MITF TRPM1 promoter inhibition in SK-MEL-5 cells | inhibition, % at 12.5 µM | SK-MEL-5 TRPM1 promoter luciferase, 24 h | actives 0.83% (n = 330,000);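 active = mean inhibition across replicates of 60% or more, whatever share of single replicates reaches that level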
# HIF-2a block: blocks HIF-2a reporter activity; 786-0 RCC cells HIF-2a reporter, luciferase luminescence, overnight; inhibition, % at 18.8 µM; actives 0.72% (n = 360,000);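 active = inhibition of the luminescence signal of 40% or more relative to plate controls, in a single-dose primary screen at 18.75 µM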
# * hit, by the source's call; . = no result shown. Sampled rows, rich in hits. Any-hit rate of the full collection: about 4.3%.
SMILES,Peg3 promoter,KKLEB tox,CHOP inh,CF NFkB inh,TRPM1 prom inh,HIF-2a block
CC(C)CCn1c(O)c(N=NC(=O)c2ccco2)c2ccccc21,1,-6,83*,5,13,10
CC1=CC2=NC(=O)/C(=C\c3ccc(-c4cccc(Cl)c4)o3)C(=N)N2O1,57*,-10,107*,4,33,12
O=C(NCc1cn(-c2ccccc2)nc1-c1ccc(F)cc1)c1cccc([N+](=O)[O-])c1,13,7,52,-11,-8,-21
CC(C)(C)n1nc(Cc2cccc3ccccc23)c2c(N)ncnc21,44,1,.,50*,14,34
CN(C)CCCN(C(=O)CCc1ccccc1)c1nc2ccc(Br)cc2s1,106*,-21,53,24,87*,-3
COc1cc(C(=O)NC(=S)Nc2ccc(N3CCCC3)cc2)cc(OC)c1OC,9,-1,75*,-7,11,20
O=C(CN(C(=O)CCC(=O)Nc1ccccn1)C1CCCC1)NCc1ccc(F)cc1,16,14,.,-7,-19,8
COCCn1c(SCC(=O)Nc2sccc2C(N)=O)nc2cc(Cl)ccc2c1=O,52*,2,41,-8,6,14
CCCCN(CCCC)Cc1cc2ccccc2c2c1COC2,9,5,76*,-3,-10,15
CCC(Sc1nnnn1-c1ccccc1)C(=O)Nc1nc2ccccc2s1 (configuration not stated),-17,4,89*,-17,14,-41
CC[C@H](C)[C@H]1CNC(=S)N1CC1CCN(CC)CC1,-2,-7,.,13,.,15
CCOc1ccc(N2CC(C(=O)Nc3ccccc3C(=O)N3CCOCC3)CC2=O)cc1 (configuration not stated),8,2,.,-9,15,11
O=C(Nc1ccc2c(c1)OCCO2)c1coc2ccccc2c1=O,3,4,-36,25,73*,17
COc1ccc2nc(Cl)cc(Cl)c2c1,-7,-9,-11,-1,-5,14
O=C(Nc1sc2c(c1C(=O)c1ccc(Cl)cc1)CCCC2)c1cccnc1,28,-4,79*,9,-6,7
O=C(N/N=C/c1ccc(Cl)cc1)c1ccc2nc[nH]c2c1,-34,-4,.,-1,.,-90
Nc1c(-c2ccccc2)cnn1-c1cccc([N+](=O)[O-])c1,-216,4,-14,3,-46,-154
CC1Cc2cc(/C(O)=C3/C(=O)C(=O)N(CCCN4CCOCC4)C3c3ccc(C(C)C)cc3)ccc2O1 (configuration not stated),8,-1,.,3,11,6
O=C(CC1S/C(=N/N=C/c2ccco2)NC1=O)Nc1cccc(Cl)c1Cl (configuration not stated),18,0,94*,-12,4,14
CC(OC(=O)c1nn(C)c(=O)c2ccccc12)C(=O)Nc1ccc(S(N)(=O)=O)cc1 (configuration not stated),8,-8,.,4,2,3
CC1Cc2ccccc2N1c1ncnc2c1nnn2Cc1ccccc1 (configuration not stated),-4,-10,73*,-20,2,7
O=C(Nc1ccn(Cc2ccccc2F)n1)c1ccc(COc2ccccc2Cl)cc1,22,7,74*,-13,14,-70
COc1cccc(/C=C2\SC(=S)N(CCC(=O)N3CCCCC3)C2=O)c1,90*,7,.,48,12,46*
COC(=O)c1cc(=O)n(Cc2ccc(OC)cc2)c(=NCc2ccc(OC)cc2)s1,12,2,-27,3,12,15
CCOC(=O)c1cc2nc(Nc3ccc(OC)cc3)sc2s1,-132,2,70*,0,-24,-98
SMILES,Peg3 promoter,KKLEB tox,CHOP inh,CF NFkB inh,TRPM1 prom inh,HIF-2a block
Cc1ccc(NC2=CC(=O)C(=O)c3ccccc32)c(C)c1,42,-4,.,77*,.,-37
C=C(C)Cn1c2ccc(NC(=O)NCCc3ccccc3)cc2c(=O)n1C,-23,1,.,-15,.,-18
CN(C)CCNC(=O)COc1ccc(C23CC4CC(CC(C4)C2)C3)cc1,97*,-32,41,26,70*,8
Cc1ccc(S(=O)(=O)N2CCOCC2)cc1C(=O)NC1CCSc2ccccc21 (configuration not stated),3,-5,.,8,8,2
C#CCOCCOCCOCCNc1nc(N2CCN(C(=O)CCCCCCCCCCNC(=O)[C@H]([C@@H](C)CC)n3cc(CCCCCN)nn3)CC2)nc(N2CCN(C(=O)CCCCCCCCCCNC(=O)[C@@H]([C@H](C)O)n3cc(C)nn3)CC2)n1,98*,-29,.,27,99*,0
CC(C)(C)c1nn(-c2ccccc2)c2[nH]c(=O)c(CNc3ccc4c(c3)OCCO4)cc12,-19,16,65,57*,41,-28
COc1ccccc1N=NNc1ccc(S(=O)(=O)NC(C)=O)cc1,-11,6,.,-5,.,-56
CC(C)NC(=O)C1(C)CCCN1Cc1ccccc1C#N (configuration not stated),4,4,.,1,.,4
COc1ccc([N+](=O)[O-])cc1COc1ccc2c(-c3ccccc3)cc(=O)oc2c1,16,-52*,18,67*,-8,17
COc1ccc(C[C@H]2CN3C(=NC[C@H]3Cc3ccccc3)N2CCNC(=O)c2ccc(C)c(Br)c2)cc1,95*,-9,25,33,58,5
O=C(Nc1ccc(NC(=O)c2ccco2)nc1)c1ccco1,-29,9,-12,-10,5,-36
Cc1ccccc1-n1cnc2c(sc3nc(N4CCOCC4)c4c(c32)CCCC4)c1=O,20,-8,24,20,-2,12
Cc1cccc(-n2ncc3c(N(CCO)CCO)ncnc32)c1,-215,-7,-35,-10,-57,-215
CCOC(=O)Cc1n[nH]c(=O)c2ccccc12,0,8,10,8,-1,10
S=c1[nH]nc(-c2cc(-c3ccccc3)n[nH]2)n1/N=C/C(Br)=C/c1ccccc1,108*,-77*,-14,104*,.,26
O=C(Cc1ccc([N+](=O)[O-])cc1)N/N=C/c1ccc([N+](=O)[O-])o1,4,1,-31,-15,.,-13
CCc1ccccc1NC(=O)CN(C)C(=O)Cn1cnc2ccc(Cl)cc2c1=O,10,16,.,-26,-3,4
Cc1cc(NC(=O)Nc2ccc(OCc3ccccc3)cc2)n(C)n1,-3,2,.,-6,12,-12
COc1ccc(C2=CC(c3ccc(F)cc3)n3nnnc3N2)cc1 (configuration not stated),-50,3,47,-11,-36,-59
O=C(Nc1ccccc1)c1cccc2c(-c3cccnc3)coc12,-133,11,.,-43,.,-202
O=C(NCCc1ccccn1)c1cncc(Br)c1,-23,4,.,9,-9,-36

# High-throughput results as filed in PubChem.
